# VACV Venus inh: qHTS for Stage-Specific Inhibitors of Vaccinia Orthopoxvirus: Venus Reporter Primary qHTS; Vaccinia virus Venus reporter expression, fluorescence; Potency, µM (top dose mostly 36.5 µM), for inactives: top-dose activity change, negative = inhibition, usual class: inhibitors; 330,000 compounds, 0.46% hits; AID 720580, 2013; calls by dose curve; tested in A549 cells; further: nearly all actives have a fitted effect of over 30% in size
# VACV mCherry inh: qHTS for Stage-Specific Inhibitors of Vaccinia Orthopoxvirus: mCherry Reporter Primary qHTS. Vaccinia virus mCherry reporter infection, fluorescence. Potency, µM (titrated, usually from 36.5 µM), inactives show at the highest dose activity change, negative = inhibition, hits mostly inhibitors. 310,000 compounds, 0.63% hits. AID 720579, 2013; calls by dose curve; tested in A549 cells; further: nearly all actives have a fitted effect of over 35% in size
# MARV entry inh: qHTS for inhibitors of binding or entry into cells for Marburg Virus; AID 540276, 2011; Potency, µM (top dose mostly 37.8 µM), for the others: at the highest dose activity change, negative = inhibition, most hits filed as inhibitors; 300,000 compounds, 1.8% hits; Marburg virus pseudotyped entry inhibition, cell reporter; calls by dose curve; tested in HEK293 cells
# Lassa entry inh: qHTS for Inhibitors of binding or entry into cells for Lassa Virus | Potency, µM (top dose mostly 37.9 µM), for the others: top-dose activity change, negative = inhibition, usual class: inhibitors | Lassa virus pseudotype entry inhibition, cell reporter | 300,000 compounds, 1.2% hits | AID 540256, 2011; calls by dose curve; tested in HEK293 cells; further: nearly all actives have a fitted effect of over 50% in size
# * marks the source's active call; other numbers are inactive results; i = inactive; ? = inconclusive; nt = not tested or not shown; ! = a repeat was not active; [ ] = remark or other dose. Only some compounds are listed: those with a hit (about 2.5% of all), similar ones and a draw of the others. On the % scale 0 is the no-effect control and ±100 the full control effect; potency means the concentration at half of the fitted maximal effect.
SMILES,VACV Venus inh,VACV mCherry inh,MARV entry inh,Lassa entry inh
Cc1ccc(C(=O)Nc2cnc3ccccc3c2)cc1,-24.7%,-27.2%,?,5.01µM*
COC(=O)C12OCC34C(CC5C(C)=C(O)C(=O)CC5(C)C3C(O)C1O)OC(=O)C(OC(=O)/C=C(\C)C(C)C)C24 (stereo not drawn),1.26µM*,?,?,?
Cc1ccc(C(=O)NCc2ccccc2)cc1NC(=O)c1nsc2ccccc12,-15.4%,-6.1%,nt,-16.1%[46.1 µM]
CC(NCc1ccc(Cl)c(Cl)c1)C(O)c1ccccc1 (stereo not drawn),-17.9%,i,?,24.5%
COc1ccccc1-c1ccnc(-n2ncc(C(=O)N[C@H]3CCCCNC3=O)c2C2CC2)n1,-22.0%,-11.5%,nt,nt
CCOC(=O)Cn1c(=N)n(CCOc2ccc(OC)cc2)c2ccccc21,2.6%,-4.7%,?,-10.8%[46.1 µM]
COc1cc(OC)c(NC2=CC(=O)C(=O)c3ccccc32)cc1Cl,3.16µM*,0.891µM*,nt,nt
C=CC[C@@H]1C=C[C@@H](Oc2ccc(OC)cc2)[C@@H](COC(=O)c2ccc(Br)cc2)O1,nt,nt,-4.5%[14.2 µM],nt
COC(=O)c1c(NC(=O)CN2CCC3(O)CCCCC3C2c2cc(OC)ccc2OC)sc(C)c1C (stereo not drawn),?,-10.3%,14.6µM*,7.94µM*
C(=C\c1ccnc2ccccc12)/c1ccc(N2CCNCC2)cc1,-16.7%,?,nt,nt
Cc1ncc(CO)c(/C=N/Nc2ccc(C(F)(F)F)cn2)c1O,-16.9%,?,3.98µM*,?
Cc1cccc(N=C2NC(=O)/C(=C/C=C/c3ccco3)S2)c1,-17.3%,?,?,17.8µM*
CCCNC[C@H](O)COc1ccccc1C(=O)CCc1ccccc1,nt,nt,7.08µM*,nt
CC1C/C(=N\NC(N)=S)c2cc(Cl)ccc2S1 (stereo not drawn),?,?,12.6µM*,?
C=CCN1C(=O)[C@@]2(CC(C)=C[C@@H](COc3ccccc3)O2)c2ccccc21,nt,nt,2.0%[14.2 µM],nt
CCN(c1ccccc1)S(=O)(=O)c1cc(C(=O)Nc2ccccc2Cl)ccc1F,-20.2%,-10.4%,?,?
OC(CN1c2ccccc2Sc2ccccc21)Cn1nnc2ccccc21 (stereo not drawn),nt,nt,?,-2.1%
O=C(c1cn(C2CCCN(Cc3cccc(Oc4ccccc4)c3)C2)nn1)N1CCCC1 (stereo not drawn),-17.0%,-4.5%,nt,nt
Cc1sc(NC(=O)c2ccco2)c(CN2CCC(C)CC2)c1C,-9.6%,i,?,-24.5%
C=CC(=O)Nc1ccc(Nc2nc(NC3CCC(N(C)C)CC3)nc3c2ncn3C(C)C)cc1 (stereo not drawn),1.12µM*,?,nt,nt
Cc1ccc(N=Nc2ccc(O)cc2)c(Br)c1,-29.4%,-16.0%,?,10µM*
CCOC(=O)c1c(NC(C)=O)sc2c(OCC(O)CN(CC)CC)c(Br)ccc12 (stereo not drawn),-14.6%,-11.8%,11.2µM*,2.51µM*
COc1ccc2c(c1)Sc1ccccc1N2CCN(C)C,?,nt,11.2µM*,?
C=C(CN(C)C)C(=O)c1cc(C)ccc1C,7.08µM*,?,?,?
N[C@H](Cc1cccc(-c2ccccc2CP(=O)(O)O)c1)C(=O)O,nt,nt,6.4%,nt
SMILES,VACV Venus inh,VACV mCherry inh,MARV entry inh,Lassa entry inh
O=C(Nc1ccc2c(c1)OCCO2)Nc1ccc2c(c1)OCO2,-13.1%,-11.7%,?,8.91µM*
Fc1ccc([C@H]2CCNC[C@H]2COc2ccc3c(c2)OCO3)cc1,nt,nt,16.4µM*,nt
Cc1cc(C(=O)NCC2CCC3(CCN(Cc4cccc(F)c4F)CC3)O2)n(C)n1 (stereo not drawn),-22.6%,-2.6%,nt,nt
O[C@@H]1CN(CC2CCCCC2)[C@@H](c2ccc(Cl)cc2)C[C@H]1n1cc(C2CC2)nn1,14.1µM*,?,nt,nt
CC(C)CN1C(=O)N[C@@](NC(=O)c2cccnc2)(C(F)(F)F)C1=O,nt,nt,18.5%,nt
CCN1C/C(=C/c2cccc([N+](=O)[O-])c2)C(=O)/C(=C/c2cccc([N+](=O)[O-])c2)C1,-29.1%,-13.4%,14.6µM*,2.82µM*
CCOC(=O)c1c(CN2CCN(CCO)CC2)n(C)c2cc(Br)c(OC)cc12,nt,nt,8.2µM*!,?
COc1ccccc1C1c2ccc3ccccc3c2Oc2ncn(CCCO)c(=N)c21 (stereo not drawn),-25.8%,?,?,?
Clc1ccc2c(N/N=C/c3ccc(Br)cc3)ccnc2c1,?,?,3.26µM*,?
Cc1cccnc1C(NC(=O)C1CCN(Cc2cn(C)c3ccccc23)CC1)c1ccc(Cl)cc1 (stereo not drawn),11.2µM*,14.1µM*,nt,nt
Clc1ccc(CSc2nnc(-c3ccc4c(c3)OCO4)o2)cc1,-29.4%,nt,?,0.8%
O=C(C[N+]1(CC(O)c2ccccc2)CCOCC1)c1ccccc1 (stereo not drawn),-8.8%,-0.8%,nt,nt
CCCCNc1c(-c2ccc(-c3ccc(OC)cc3)c(OC)c2)nc2ccccn12,?,31.6µM*,nt,nt
Cc1cccc(-c2cc3nc(C)cc(NCCCN(C)C)n3n2)c1,-14.4%,-23.2%,?,?
CCC(=NCc1ccco1)c1c(O)n(-c2ccc(Cl)cc2)c(=O)[nH]c1=O,-17.6%,i,?,?
COc1cc2nc(N3CCCN(C)CC3)nc(N(C)C3CCN(C)CC3)c2cc1OC,10µM*,10µM*,nt,nt
COc1ccc(-c2csc(NC(C)c3nc4cc(Cl)c(N5CCCCC5)cc4n3CCOCCO)n2)cc1 (stereo not drawn),?,-15.4%,nt,nt
CC(C)CN(C)Cc1c(C(=O)N2CCc3ccccc3C2)nc2ccc(Cl)cn12,-13.8%,-2.0%,11.2µM*,-5.3%
CCN1CCCC1CN(Cc1cc2ccc(C)cc2[nH]c1=O)C(=S)Nc1cccc(OC)c1 (stereo not drawn),?,-4.2%,10µM*,?
O=C1NC(=Nc2ccc(O)cc2)S/C1=C/c1ccco1,?,?,?,4.61µM*
CC(C)N1CCC(N2CCN(Cc3ccc(-c4ccc(Cl)cc4)o3)CC2CCO)CC1 (stereo not drawn),?,-25.2%,3.16µM*,?
O=C(NCc1cccnc1)/C(=C\c1ccc(-c2cccc(Cl)c2)o1)S(=O)(=O)c1ccccc1,10µM*,11.2µM*,?,?
COCCN1C(=O)CC[C@@]23C1=NC(C(=O)OC)=C(C(=O)OC)[C@@H]2N(Cc1ccccc1)c1ccccc13,nt,nt,-8.8%[14.2 µM],nt
CCC(=NCCc1c[nH]c2ccccc12)c1c(O)n(-c2ccc(C)cc2)c(=O)[nH]c1=O,-19.9%,-26.0%,?,1.84µM*
O=C(CN(CCc1c[nH]c2ccccc12)S(=O)(=O)c1ccccc1)N1CCCCCC1,?,-23.0%,nt,nt
CCn1c(-c2ccccc2F)nc2cc(C(=O)NCc3ccc(C)o3)cc(NC(C)=O)c21,-14.9%,i,nt,nt
Nc1nc(N)c2cc(Sc3ccc(Cl)cc3)ccc2n1,6.31µM*,?,nt,nt
CCOC(=O)/C=C1/N(C)c2ccccc2C1(C)C,-13.6%,i,5.7%[46.1 µM],13.0%[46.1 µM]
COc1cc(NC(=O)C23CC4CC(C2)CC(n2cnc([N+](=O)[O-])n2)(C4)C3)cc(OC)c1,-12.2%,-12.8%,2.51µM*,-11.1%

# High-throughput results deposited in PubChem by National Center for Advancing Translational Sciences (NCATS).
